{"source": "PubChem BioAssay AID1851", "about": "(National Center for Advancing Translational Sciences (NCATS), 2009)", "note": "About 2,600 (16%) of roughly 16,000 compounds were called active. About 20% were inconclusive and are not listed. Calls follow the shape of the dose curve; as a rule, active = well fitted curve in the direction sought with a large enough effect; inconclusive = small, poorly fitted or top-dose-only effect, or effect the other way; inactive = no such curve, though single readings can be large or run the other way. The list is a sample of the results. % is scaled to controls: 0 for no effect and ±100 for the full control effect.", "data": [{"target": "Cytochrome P450 2D6 (Homo sapiens) (UniProt P10635)", "sequence (P10635 whole entry, looked up)": "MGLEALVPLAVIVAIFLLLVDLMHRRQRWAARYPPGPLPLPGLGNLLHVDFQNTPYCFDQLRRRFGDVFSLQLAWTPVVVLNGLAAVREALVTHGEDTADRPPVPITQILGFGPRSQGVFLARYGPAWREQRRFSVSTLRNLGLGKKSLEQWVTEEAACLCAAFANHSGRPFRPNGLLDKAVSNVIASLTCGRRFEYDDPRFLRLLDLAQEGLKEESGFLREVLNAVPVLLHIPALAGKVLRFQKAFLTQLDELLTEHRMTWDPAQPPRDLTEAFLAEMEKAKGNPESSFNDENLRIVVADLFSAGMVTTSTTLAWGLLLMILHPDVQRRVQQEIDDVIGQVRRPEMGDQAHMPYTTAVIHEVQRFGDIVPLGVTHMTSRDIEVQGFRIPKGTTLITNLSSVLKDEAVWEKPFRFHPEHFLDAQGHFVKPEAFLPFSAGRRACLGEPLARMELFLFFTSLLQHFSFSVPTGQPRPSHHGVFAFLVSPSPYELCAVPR", "experiment": "Cytochrome panel assay with activity outcomes", "details": "recombinant CYP, pro-luciferin dealkylation, luminescence, p450-cyp2d6; series mostly up to 57.1 µM", "values": [{"smiles": "O=C(NCc1n[nH]c(=S)n1-c1cccc(Cl)c1)c1ccc(S(=O)(=O)N2CCCC2)cc1", "AC50": "inactive"}, {"smiles": "COCC(=O)N1CCC2(CC1)CCN(c1ncccn1)CC2", "AC50": "inactive"}, {"smiles": "CC(N)=NCc1cccc(CN)c1", "AC50": "inactive"}, {"smiles": "CCN1C(=O)[C@H]2[C@H]3[C@H](O)[C@H](O)C/C(=N/OCC(C)C)[C@H]3CC[C@@H]2C1=O", "activity, negative = inhibition": "-6.52% [at 11.4 µM] (inactive)"}, {"smiles": "CC(CC(=O)O)CC(=O)Nc1ccc(S(N)(=O)=O)cc1", "note": "(stereo not drawn)", "AC50": "inactive"}, {"smiles": "COc1cccc(C2=NOC(C(=O)NCc3ccccc3)C2)c1", "note": "(stereo not drawn)", "AC50": "12.6 µM (active)"}, {"smiles": "Cc1ccccc1OCC(O)Cn1c(NCc2ccccc2)nc2c1c(=O)[nH]c(=O)n2C", "note": "(stereo not drawn)", "AC50": "inactive"}, {"smiles": "COc1ccc(CCNC(=O)c2nnn(CC(=O)Nc3ccccc3C)c2N)cc1OC", "AC50": "inactive"}, {"smiles": "Cc1ccc(/S(C)=N/S(=O)(=O)c2ccc(C)cc2)cc1", "note": "(stereo not drawn)", "AC50": "inactive"}, {"smiles": "O=C(NCCc1c[nH]c2ccccc12)[C@@H]1C[C@H]1[C@@H](NP(=O)(c1ccccc1)c1ccccc1)c1ccccc1", "AC50": "inactive"}, {"smiles": "Cn1cccc1C(=O)N1CCC2(CC1)CCN(c1ccc(-c3ccccc3)cc1)CC2", "AC50": "inactive"}, {"smiles": "C[N+]1(C)C[C@@H](O)C[C@@H]1C(=O)[O-]", "activity, negative = inhibition": "3.69% [at 25.6 µM] (inactive)"}, {"smiles": "Cc1ccc(S(=O)(=O)NCc2ccccc2)cc1", "AC50": "inactive"}, {"smiles": "COc1ccc([N+](=O)[O-])cc1N(CC(O)CN(CC(C)C)CC(C)C)S(=O)(=O)c1ccccc1", "note": "(stereo not drawn)", "AC50": "0.398 µM (active)"}, {"smiles": "CCOC(=O)C1(S(=O)(=O)c2ccccc2)CCN(Cc2ccccc2)CC1", "AC50": "2 µM (active)"}, {"smiles": "CCOc1ccccc1NC(=O)CSc1nnc(-c2cnccn2)n1C", "AC50": "12.6 µM (active)"}, {"smiles": "c1ccc(/C(=N/Nc2nc3ccccc3s2)c2ccccn2)cc1", "activity, negative = inhibition": "-1.95% [at 11.4 µM] (inactive)"}, {"smiles": "Cc1nc2ccccc2nc1-c1ccc(N=[N+]([O-])c2ccc(-c3nc4ccccc4nc3C)cc2)cc1", "activity, negative = inhibition": "-15.4% [at 11.4 µM] (inactive)"}, {"smiles": "Cc1ccccc1C(=O)NN(C)c1nc2ccccc2nc1C(F)(F)F", "AC50": "inactive"}, {"smiles": "COC(=O)[C@@]1(Cc2ccccc2)[C@H]2c3cc(C(=O)N4CCCC4)[nH]c3C[C@H]2CN1C(=O)c1ccccc1", "AC50": "inactive"}, {"smiles": "O=C(O)c1c[nH]c2c(ccc3[nH]cc(C(=O)O)c(=O)c32)c1=O", "activity, negative = inhibition": "-3.58% [at 11.4 µM] (inactive)"}, {"smiles": "CC[C@@H]1OC(=O)[C@H](C)[C@H](O[C@@H]2C[C@](C)(OC)[C@H](O)[C@H](C)O2)[C@H](C)[C@H](O[C@@H]2O[C@@H](C)C[C@@H](N(C)C)[C@@H]2O)[C@](C)(O)C[C@H](C)C(=NOCOCCOC)[C@H](C)[C@H](O)[C@]1(C)O", "AC50": "inactive"}, {"smiles": "Cn1c(=O)c2[nH]c([C@@H]3CC(=O)C[C@H](c4nc5c([nH]4)c(=O)n(C)c(=O)n5C)N3)nc2n(C)c1=O", "activity, negative = inhibition": "-10.1% [at 11.4 µM] (inactive)"}]}]}
